# Screen size: about 310,000 compounds; about 14,000 (4.5%) showed an effect of 50% or more. The effect is printed as a negative number. The entries come from a sample that favours strong results as a whole.
# Target: human ether-à-go-go-related gene (hERG) potassium channel (human, UniProt Q12809)
# Assay: primary screen, population patch clamp on CHO cells stably expressing hERG; higher = less effect of the substance
# 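Further: peak tail current of the secondary pulse compared with the same well before compound.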
# Sequence of human ether-à-go-go-related gene (hERG) potassium channel (Q12809 whole entry, looked up): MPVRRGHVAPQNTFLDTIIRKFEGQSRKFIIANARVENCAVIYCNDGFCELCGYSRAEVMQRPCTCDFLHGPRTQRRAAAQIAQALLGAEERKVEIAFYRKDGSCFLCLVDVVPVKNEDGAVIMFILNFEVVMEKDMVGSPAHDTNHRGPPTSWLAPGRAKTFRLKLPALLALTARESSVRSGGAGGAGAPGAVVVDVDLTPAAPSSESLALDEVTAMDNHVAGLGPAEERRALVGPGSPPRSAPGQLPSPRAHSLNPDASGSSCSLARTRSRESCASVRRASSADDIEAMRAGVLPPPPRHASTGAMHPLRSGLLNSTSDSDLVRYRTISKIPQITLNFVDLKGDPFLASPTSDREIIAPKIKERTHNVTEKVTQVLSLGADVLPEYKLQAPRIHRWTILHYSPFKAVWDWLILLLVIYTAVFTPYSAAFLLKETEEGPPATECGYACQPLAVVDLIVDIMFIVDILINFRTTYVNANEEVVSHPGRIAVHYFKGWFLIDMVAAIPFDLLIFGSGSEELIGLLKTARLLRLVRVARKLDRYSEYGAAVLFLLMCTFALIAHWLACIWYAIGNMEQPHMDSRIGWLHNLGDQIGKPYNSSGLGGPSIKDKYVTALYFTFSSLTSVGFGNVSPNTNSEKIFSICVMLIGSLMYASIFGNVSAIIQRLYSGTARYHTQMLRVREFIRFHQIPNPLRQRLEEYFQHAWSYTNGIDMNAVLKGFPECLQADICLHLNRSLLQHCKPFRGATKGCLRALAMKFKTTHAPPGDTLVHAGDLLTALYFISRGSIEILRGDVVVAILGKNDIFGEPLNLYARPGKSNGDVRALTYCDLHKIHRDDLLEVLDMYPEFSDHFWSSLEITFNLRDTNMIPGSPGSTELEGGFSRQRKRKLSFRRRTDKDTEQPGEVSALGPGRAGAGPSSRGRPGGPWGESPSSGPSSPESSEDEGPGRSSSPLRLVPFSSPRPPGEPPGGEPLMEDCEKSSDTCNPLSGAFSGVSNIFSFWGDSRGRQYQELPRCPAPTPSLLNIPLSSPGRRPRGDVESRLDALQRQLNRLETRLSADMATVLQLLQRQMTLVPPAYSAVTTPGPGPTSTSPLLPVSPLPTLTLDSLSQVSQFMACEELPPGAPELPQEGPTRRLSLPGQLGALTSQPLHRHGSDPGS
row,Structure (SMILES),"hERG current change (%, negative = inhibition) at 10uM [%]"
1,Fc1ccccc1NC(=S)NC1CCCC1,14
2,CN(C)CCNc1oc(-c2ccccc2Cl)nc1S(=O)(=O)c1ccccc1,-35.7
3,CCC1(C)Cc2c(sc3nc(SC)nc(NCCN(C)C)c23)CO1 (centres unmarked),-42.9
4,O=[N+]([O-])c1cc(C(F)(F)F)cc([N+](=O)[O-])c1NCCCNc1ccc([N+](=O)[O-])c2cccnc12,14.4
5,CCOC(=O)c1ccc(NC(=O)Nc2ccon2)cc1,6.02
6,Cc1cc(C[n+]2ccsc2N)c2ncccc2c1.[Br-],-48.2
7,CC(=O)N1CCN(Cc2nc3cc(NC(=O)c4ccccc4C)ccc3n2C)CC1,10.2
8,Cc1cccc(NS(=O)(=O)c2cccc(C(=O)N3CCCCCC3)c2)c1,-3.09
9,Cl.O=C(CN1CCCC1)NCc1ccccc1,15.6
10,COc1ccc(C2c3ccc(O)cc3Oc3ncn(Cc4ccccc4)c(=N)c32)cc1OC (centres unmarked),-51.7
11,CCCNC(=O)C1(CC2CC(c3ccccc3)=NO2)CCN(C(=O)OC(C)(C)C)CC1 (centres unmarked),-48.6
12,Cc1cc(C)n(CCCN2CCC(C(=O)Nc3cccc(-c4cccc(F)c4)c3)CC2)n1,-80.4
13,O=S1OC(c2ccccc2)c2cc(Cl)ccc21 (centres unmarked),11
14,Cl.O=C(COc1ccc(Cl)cc1)N(c1ccccc1Cl)C1CN2CCC1CC2 (centres unmarked),-50.5
15,COc1cc(/C=C/c2ccc3c(Br)cc(Br)c(O)c3n2)ccc1O,17.2
16,CCc1nn2c(=O)cc(COC(=O)c3cc(Cl)c(OC)c(OC)c3)nc2s1,-69.5
17,Cn1c2ccccc2c2c(C(=O)NCc3ccco3)cn(C3CCCCC3)c(=O)c21,-33.4
18,O=C(COc1ccc(Cl)cc1)NC1CC1,5.47
19,COc1ccc(C(=O)C(Sc2nnc(C)c(=O)[nH]2)c2ccc(OC)cc2)cc1 (centres unmarked),-12.3
20,CCC(C)(C)n1nnnc1C(c1ccc(OC)c(OC)c1)N1CCN(c2ccc(F)cc2)CC1.Cl (centres unmarked),-72.9
21,O=C(Oc1ccc2ccc(=O)oc2c1)c1ccccc1,14.2
22,COc1ccc(-c2ccc(CNCCCN3CCOCC3)o2)cc1Cl.Cl,6.83
23,CC1CCN(c2c(NCc3ccc(C(=O)N4c5ccccc5CC4C)cc3)c(=O)c2=O)CC1 (centres unmarked),-13
24,Br.CCCn1c(=N)n(CC(=O)c2ccc(Cl)c(Cl)c2)c2ccccc21,-51.5

row,Structure (SMILES),"hERG current change (%, negative = inhibition) at 10uM [%]"
1,CCCCOC(=O)Cn1c2ccc(OC)cc2c2nc3ccccc3nc21,-6.29
2,CCC1CCCCN1CC(=O)c1c(C)[nH]c2cc(C)ccc12 (centres unmarked),-27.7
3,O=S(=O)(NCC1CCCO1)c1ccc(NS(=O)(=O)c2ccc(F)cc2)cc1 (centres unmarked),14.6
4,COc1ccc(CC(=O)NC(=S)Nc2ccc(S(N)(=O)=O)cc2)cc1,-17.6
5,Cc1ccc(S(=O)(=O)C2(C(=O)N3CCCCCC3)CC2)cc1,-11.6
6,C=CCn1c(SCC(=O)Nc2ccc(S(N)(=O)=O)cc2)nnc1-c1cnccn1,13
7,CCCCc1cc(=O)oc2cc(C)cc(OCC(=O)Nc3ccccn3)c12,28.6
8,Clc1nc(-c2ccccc2)ncc1Oc1ccccc1,14.6
9,Cc1nn(C)c(C(=O)N/N=C/c2cc3c(cc2Br)OCO3)c1Br,11.2
10,CC1(OC(=O)CCc2ccccc2)C(=O)C=C2C=C(c3ccc(C#N)cc3)N(C3CC3)C=C2C1=O (centres unmarked),-51.7
11,Cc1ccccc1C(=O)NC1CCN(CC(=O)NCc2ccc(F)cc2)CC1,-44.2
12,CC(=O)c1ccc(S(=O)(=O)N2CCCC(N(C)CCc3ccccc3)C2)cc1 (centres unmarked),-81.2
13,COc1ccccc1C(=O)Nc1ccnn1C1CCN(C/C=C/c2ccc(F)cc2)CC1,-76.6
14,CN1CCN(C(=O)C2CCCN(S(=O)(=O)c3ccc(Br)cc3)C2)CC1 (centres unmarked),-5.87
15,O=C(Nc1ccccc1N1CCCC1)c1ccc(F)c(S(=O)(=O)N2CCOCC2)c1,-22.5
16,C=CCn1c(SCC(=O)NNC(=S)Nc2ccccc2)nnc1-c1ccccc1,15.9
17,O=C(NC1CCCCC1)c1ccc(S(=O)(=O)N2CCOCC2)cc1,-2.69
18,CC(C)CN(C(=O)COC(=O)c1ccc2c(c1)OCCO2)c1c(N)n(Cc2ccccc2)c(=O)[nH]c1=O,5.66
19,CCOC(=O)Cn1cnc2c(C#N)c3n(c2c1=O)CCCCC3,-9.52
20,COC(=O)C1=C(C)N(Cc2ccccc2)C(=NCCCCO)N[C@H]1CCc1ccccc1,-43.3
21,CCn1c(=O)c2c3c(sc2n2cnnc12)CCC3,20
22,CCOc1ccc(S(=O)(=O)N2CCN(C(=O)c3ccncc3)CC2)cc1,4.67
23,COc1ccc(-c2cc3c(=O)n(CC(=O)NCCCN4CCC(N5CCCCC5)CC4)ncn3n2)cc1,21.5
24,CC(=O)c1ccc(N2C(=NC(=O)C3CCCO3)SC3CS(=O)(=O)CC32)cc1 (centres unmarked),-39.7

row,Structure (SMILES),"hERG current change (%, negative = inhibition) at 10uM [%]"
1,Cc1ccc(Cn2cc(C=O)c3ccccc32)cc1,1.48
2,Fc1cccc(F)c1/C=N/NC(=S)Nc1cccnc1,-14.3
3,COc1cc(Cl)c(C)cc1NC(=O)CSc1nnc(-c2ccco2)n1CC(C)C,-62.1
4,C=CCNc1oc(/C=C/c2ccccc2)nc1C#N,-28
5,O=C(Nc1ccc2c(c1)CCC2)c1cccc(S(=O)(=O)N2CCN(c3ccc(F)cc3)CC2)c1,-3.29
6,COc1cccc(NC(=O)NCC2CCN(Cc3ccc(F)cc3)CC2)c1,-47.4
7,c1ccc(CSc2ccc(-c3cccnc3)nn2)nc1,6.82
8,C=C1SC(=Nc2c(C)cccc2Cl)N(C(=O)c2sc3ccccc3c2Cl)C12CCCCC2,25.8
9,Cc1nc2ccc([N+](=O)[O-])cc2c(=O)n1Cc1ccc(Br)cc1,7.76
10,CSc1cccc(NC(=S)NCCCO)c1,-4.03
11,COc1ccccc1/C=C/CN1CCCC(CCC(=O)NCc2ccccc2F)C1 (centres unmarked),-65.7
12,CN(C)CCCN(C(=O)c1cc(Cl)sc1Cl)c1nc2cc3c(cc2s1)OCO3.Cl,-41.9
13,COc1ccccc1N1CCN(CC(=O)Nc2ccc3c(c2)OCCO3)CC1,-6.03
14,Cc1cc(Cl)ccc1OCCCC(=O)N/N=C/c1cccc([N+](=O)[O-])c1,22.2
15,CCCCCOC(=O)Cn1c(=O)oc2ccccc21,0.0173
16,CN1/C(=C\C=C\C2=[N+](C)c3ccc4ccccc4c3C2(C)C)C(C)(C)c2ccccc21.[O-][Cl+3]([O-])([O-])[O-],-75.7
17,Cc1ccc(C#CC[N+]2(CC#Cc3ccc(C)cc3)CCCCC2)cc1.[Br-],-106
18,Cc1cc(C(=O)N2CCCC(N3CCN(c4ccc(F)cc4)CC3)C2)no1 (centres unmarked),-37.7
19,CCCCc1ccc(NC(=S)NCCN2CCOCC2)cc1,-39
20,Cc1sc2nc3c4ccccc4c(NCc4ccco4)nn3c(=O)c2c1C,-56.6
21,O=C(c1cccc(S(=O)(=O)N2CCCCC2)c1)N1CCN(S(=O)(=O)c2ccc(F)cc2)CC1,-40.6
22,O=C(NCc1ccccc1Cl)C1CCN(S(=O)(=O)N2CCCCC2)CC1,1.33
23,COC(=O)c1sccc1S(=O)(=O)N1CCCC(N(C)CCc2ccccn2)C1 (centres unmarked),-22.7
24,O=C(Nc1c2c(nn1-c1ccccc1)CS(=O)(=O)C2)c1ccccc1Br,-0.51

row,Structure (SMILES),"hERG current change (%, negative = inhibition) at 10uM [%]"
1,O=c1sc2ccccc2c(N2CCCC2)c1[N+](=O)[O-],6.33
2,O=C1C=C(NCc2ccc3c(c2)OCO3)CC(c2ccccc2)C1 (centres unmarked),-76.9
3,COC(=O)c1c(NC(=O)c2ccco2)sc2c1CC(C)(C)NC2(C)C,-21.2
4,COCCn1c(SCC(=O)Nc2ccccc2OC)nc2ccccc21,-25.4
5,CCC(=O)c1cc(F)ccc1OCC(=O)N1CCN(c2ccc(F)cc2)CC1,-72.1
6,COc1cccc(NC(=O)NCCCN2CCN(c3ccc(F)cc3)CC2)c1,-73.2
7,CCc1ccccc1OCCCN1CCCC1.O=C(O)C(=O)O,-17.6
8,COc1ccc2nc(SCCN(C)C)[nH]c2c1.Cl,12.3
9,CC1CCN(C(=O)CSc2nc3ccccc3c(=O)n2Cc2ccc3c(c2)OCO3)CC1,-13.6
10,CCC(C)(C)n1nnnc1C(c1ccc2ncccc2c1)N1CCN(c2ccc(O)cc2)CC1 (centres unmarked),-31.7
11,CCc1nnc(NC(=O)CSc2nnnn2-c2cccc(C(=O)OC)c2)s1,8.39
12,N#Cc1cccc(NC(=O)CN2CCN(Cc3ccccc3)CC2)c1,-65.1
13,Cc1c(S(=O)(=O)c2ccccn2)c(N)n(Cc2ccccc2)c1C,0.158
14,CCOCCCNCC(O)c1ccccc1.O=C(O)C(=O)O (centres unmarked),3.55
15,O=C(O)C1C2CCC(C2)C1C(=O)NCc1ccccn1 (centres unmarked),16.1
16,CC(C)CNC(=O)COc1ncnc2sccc12,-37.4
17,Cc1ccc2c(c1)NC(=O)C(CC(=O)NCCCN1CCc3ccccc3C1)O2 (centres unmarked),-65.7
18,O=C(c1ccccc1)c1coc2ccc(O)c(Cl)c12,-10.9
19,Cc1ccc(S(=O)(=O)N2CCCCC2)cc1NC(=O)Cn1ccc(C(F)(F)F)n1,-8.63
20,COc1cc2nc(SCC(N)=O)n(CCC3=CCCCC3)c(=O)c2cc1OC,-10.9
21,N#Cc1c(-c2ccccc2)c(-c2ccccc2)n(Cc2ccco2)c1NC(=O)c1cccs1,12.6
22,Cc1cccc(OCC(=O)Nc2ccc3c(c2)nc(CCN2CCCCC2)n3C)c1,-77.2
23,CCOc1ccc(S(=O)(=O)N2CCCC(C(=O)NCc3ccco3)C2)cc1 (centres unmarked),-4.45

# — article PMC4336329 (PLoS ONE, 2015)
